This excerpt belongs to a sample that is enriched for hits.
MARV entry inh = Marburg virus entry inhibition. hit rate 1.8% among 300,000. AID 540276. Marburg virus pseudotyped entry inhibition, cell reporter. Potency, µM (doses to about 37.8 µM), without a hit: at the top dose activity change, negative = inhibition, usual class: inhibitors; calls by dose curve; tested in HEK293 cells; also: potency is read from the fitted curve at half-maximal effect; % is scaled to controls: 0 for no effect and ±100 for the full control effect
Shiga inhibitor = inhibitors of Shiga toxin in Vero cells | hit rate 9.2% among 290,000 | inhibition, % at 38.7 µM | Vero cells, Shiga toxin protein synthesis inhibition reporter; in the data active = inhibition mostly above about 28%, no sharp cut-off; inactive = mostly below about 43%; also: 0% is about no effect
AMA1 RON2 block = AMA1-RON2 (P. falciparum) interaction inhibition. AID 720542. hit rate 0.2% among 360,000. AlphaScreen AMA1-biotinylated RON2 peptide binding. Potency, µM (titrated, usually from 58.2 µM), for the others: top-dose activity change, negative = inhibition, most hits filed as inhibitors; active = well fitted inhibition curve with a large enough effect; inconclusive = small, poorly fitted or top-dose-only effect; inactive = no such curve, though single readings can be large or run the other way;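 also: potency is read from the fitted curve at half-maximal effect; 0% = vehicle wells and -100% = peptide control; nearly all actives have a fitted effect of over 45% in size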
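AMA1 (3D7) with his tag at 25 nM final met compounds first, then biotinylated RON2 peptide at 25 nM; detection used donor plus acceptor beads, 10 µg/mL apiece, read by AlphaScreen after 30 min at room temperature.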
LASV entry inh = blocks Lassa virus binding to or entry into cells | Lassa virus pseudotype entry inhibition, cell reporter | Potency, µM (series often up to 37.9 µM), for the others: at the top dose activity change, negative = inhibition, actives largely listed as inhibitors | hit rate 1.2% among 300,000; calls by dose curve; tested in HEK293 cells; also: potency is read from the fitted curve at half-maximal effect; % is scaled to controls: 0 for no effect and ±100 for the full control effect; nearly all actives have a fitted effect of over 50% in size
CHX counter = counter-screen hit for Shiga toxin inhibitors, cycloheximide. cell reporter, cycloheximide protein synthesis inhibition counterscreen. max response, %. hit rate 12% among 300,000; in the data active = max response mostly above about 13%, no sharp cut-off; inactive = mostly below about 14%; also: read at 38.3 µM for the half of the compounds with a filed dose; 0% is about no effect
Active calls of the source: *; [ ] = remark or other dose.

For Cc1cc(C(=O)COC(=O)/C=C/c2cccc(F)c2)c(C)n1C the results were MARV entry inh 14.9%[46.1 µM], Shiga inhibitor 76.9*, AMA1 RON2 block -0.1%, LASV entry inh -4.6% and CHX counter 29.4*.
Screening O=C1CCS/C(=N\N=C\c2ccc(Cl)cc2Cl)N1 returned MARV entry inh -1.7%, Shiga inhibitor 23.7, AMA1 RON2 block 4.3%, LASV entry inh 7.0% and CHX counter 15.7*.
`O=C1Nc2ccccc2Nc2ccccc21` gave MARV entry inh -6.8%, Shiga inhibitor -4.9, AMA1 RON2 block -7.0%, LASV entry inh inconclusive and CHX counter -3.2.
`O=c1oc(Nc2cccc(F)c2)nc2ccccc12` gave MARV entry inh -14.0%, Shiga inhibitor 105.3*, AMA1 RON2 block 4.1%, LASV entry inh -15.0% and CHX counter 18.0*.
`CN(CC(=O)N/N=C/c1ccc(F)cc1)S(=O)(=O)c1ccccc1` gave AMA1 RON2 block 6.6%.
For Cn1ccnc1SCC(=O)c1ccc(Br)cc1 the results were MARV entry inh 5.5%, Shiga inhibitor 59.9*, AMA1 RON2 block -3.2%, LASV entry inh 26.2% and CHX counter 38.4*.
`COc1ccccc1NC(=O)CSc1nncn1-c1cccnc1` gave MARV entry inh -2.6%, Shiga inhibitor 23.7, AMA1 RON2 block 5.8%, LASV entry inh 5.2% and CHX counter 1.0.
For Cc1ccc(O)c(-c2cc(-c3ccccc3F)[nH]n2)c1 the results were MARV entry inh 25.4%, Shiga inhibitor 104.0*, AMA1 RON2 block -0.7%, LASV entry inh -1.7% and CHX counter 35.2*.
Screening COc1ccc(C)cc1NC(=O)COC(=O)c1ccc2c(c1)OCO2 returned AMA1 RON2 block 5.3%.
Screening CC(CN1CCN(C)CC1)OC(=O)c1ccccc1 (stereo unspecified) returned MARV entry inh 4.7%, Shiga inhibitor -3.2, AMA1 RON2 block 11.5%, LASV entry inh 5.6% and CHX counter -1.7.
For CCOC(=O)c1c(C)[nH]c(C2=NNC(=Nc3ccccc3OC)SC2)c1C the results were MARV entry inh inconclusive, Shiga inhibitor 41.7*, AMA1 RON2 block 27.9%, LASV entry inh inconclusive and CHX counter 49.4*.
For CN(C)c1ncc(C(=O)NCc2ccccc2Cl)cn1 the results were LASV entry inh 2.2%[46.1 µM].
Screening O=C(CSc1ccc2ccccc2n1)NCCCN1CCCC1=O returned AMA1 RON2 block -4.2%.
`Cc1nc(SCC(=O)Nc2ccccc2C)cc(-c2ccccc2)n1` gave MARV entry inh 20.6%[46.1 µM] and LASV entry inh -8.6%[46.1 µM].
Cc1cc(C)c(C(=O)COC(=O)c2ccc([N+](=O)[O-])o2)cc1C was read as MARV entry inh 2.2%[46.1 µM], Shiga inhibitor -1.7, AMA1 RON2 block inconclusive, LASV entry inh 0.6% and CHX counter 9.5.
`CC(/C=N/NC(=O)c1cccnc1)=C\c1ccco1` gave MARV entry inh 2.8%, Shiga inhibitor 35.3, AMA1 RON2 block 69.1%, LASV entry inh inconclusive and CHX counter 13.9*.
Cc1ccc(-n2nc3c(N4CCC(C(=O)NC5CCC(C)CC5)CC4)nnc(C)c3c2C)cc1 (stereo unspecified) was read as LASV entry inh -4.1%[46.1 µM].
O=c1n(-c2ccccc2)c(=O)n(Cc2ccccn2)n1Cc1ccccn1 was read as MARV entry inh 20.4%, Shiga inhibitor 13.6, AMA1 RON2 block 34.6%, LASV entry inh inconclusive and CHX counter 0.3.
Screening CCN(CC)S(=O)(=O)c1ccc(N=Nc2cc(C)cc(Br)c2O)cc1 returned MARV entry inh -23.6%, AMA1 RON2 block inconclusive and LASV entry inh -1.9%.
`CCCC(=O)NC1=C(Cl)C(=O)c2ccccc2C1=O` gave MARV entry inh inconclusive, AMA1 RON2 block 15.3% and LASV entry inh inconclusive.
Screening CC(=O)Nc1ccc(SCC(=O)Nc2ccccc2-c2ccccc2)cc1 returned MARV entry inh 1.2%, Shiga inhibitor 13.6, AMA1 RON2 block 11.4%, LASV entry inh 1.6% and CHX counter 6.3.
`COc1ccc2nc(NC(=O)c3ccco3)sc2c1` gave Shiga inhibitor 60.2*, AMA1 RON2 block 10.4% and CHX counter 20.4*.
COCCN(C(=O)c1ccco1)c1nc(-c2ccccc2)cs1 was read as MARV entry inh inconclusive, AMA1 RON2 block -18.1%, LASV entry inh -11.0% and CHX counter 9.9.
`COCCn1c(C)cc(C(=O)COC(=O)c2ccc([N+](=O)[O-])o2)c1C` gave MARV entry inh 21.2%[46.1 µM], Shiga inhibitor 122.7*, AMA1 RON2 block -21.2%, LASV entry inh -29.9%[46.1 µM] and CHX counter 45.9*.
`COC(=O)c1ccc(CN2C(=O)[C@]3(OCCC=C[C@@H]3C)c3cc(OC)ccc32)cc1` gave MARV entry inh -22.7%[14.2 µM].
For CCn1c(=O)c2cc(C(=O)N(CC(C)C)CC(C)C)sc2c2ccccc21 the results were MARV entry inh inconclusive and LASV entry inh 14.8%[46.1 µM].
`CCc1ccc(-c2nc(CS(=O)CC(=O)O)c(C)o2)cc1` (stereo unspecified) gave Shiga inhibitor 52.9*, AMA1 RON2 block -17.8% and CHX counter 46.0*.
`Cn1ncc(N=Cc2c(O)ccc3ccccc23)c1C(=O)Nc1cccc(Cl)c1` gave MARV entry inh 18.3µM*, Shiga inhibitor 25.5, AMA1 RON2 block 5.8%, LASV entry inh inconclusive and CHX counter 1.0.
`COc1cc(CNC(C)(C)CO)cc(Br)c1OCc1ccc(Cl)cc1Cl` gave MARV entry inh 13µM*, Shiga inhibitor -3.1, AMA1 RON2 block -6.9%, LASV entry inh inconclusive and CHX counter -4.6.
Screening CSc1nnc(-c2sc3cc(C(F)(F)F)cnc3c2-c2ccccc2)n1C returned MARV entry inh 1.58µM*, Shiga inhibitor -10.7, AMA1 RON2 block 24.4%, LASV entry inh inconclusive and CHX counter 1.2.
`Nc1nnc(N2CCc3ccccc32)s1` gave MARV entry inh -11.5%, Shiga inhibitor 56.9*, AMA1 RON2 block -8.5%, LASV entry inh inconclusive and CHX counter 27.2*.
CCCNC(=O)OCc1cccnc1Sc1ccc(C)cc1 was read as MARV entry inh inconclusive, Shiga inhibitor 97.7*, AMA1 RON2 block 20.6%, LASV entry inh 10µM* and CHX counter 31.1*.

Screens as filed in PubChem BioAssay.
